Measured values reported in PubChem BioAssay (EPA / NIEHS).
The source made the active and inactive calls. The calls were made as follows: active = hit-call score of the fitted dose curve at least 0.9, where 1 is the maximum; inactive = score below 0.9.

Assays:
Settings in all cases: mRNA level, 48 h; actives raise or lower the signal
CYP2C8 (gene 1558) = assay: LTEA_HepaRG_CYP2C8: Life Technologies and Expression Analysis (LTEA) Assay for CYP2C8 using HepaRG (AID 2283483)
Outline: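 Differentiated human HepaRG cells were exposed for 48 h in serum-free induction medium to eight half-log concentrations up to 100 uM in 0.5% DMSO, in duplicate. CYP2C8 mRNA was measured by TaqMan qRT-PCR, normalized to ACTB, GAPDH and POLR2A, and fitted bidirectionally against DMSO.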

CYP2C9 (gene 1559) = assay: LTEA_HepaRG_CYP2C9: Life Technologies and Expression Analysis (LTEA) Assay for CYP2C9 using HepaRG (AID 2283484)
Outline: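 Differentiated human HepaRG cells were exposed 48 h in serum-free induction medium to eight half-log concentrations up to 100 uM in 0.5% DMSO. CYP2C9 mRNA was measured by qRT-PCR, normalized to ACTB, GAPDH and POLR2A, and fitted bidirectionally against DMSO.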

CYP2E1 (gene 1571) = assay: LTEA_HepaRG_CYP2E1: Life Technologies and Expression Analysis (LTEA) Assay for CYP2E1 using HepaRG (AID 2283485)
Outline: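 Differentiated HepaRG cells were treated in duplicate for 48 h with chemicals in 0.5% DMSO, from 100 uM downward in half-log dilutions. RNA was then analysed by qRT-PCR for CYP2E1 induction or loss.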

CYP4A11 (gene 1579) = assay: LTEA_HepaRG_CYP4A11: Life Technologies and Expression Analysis (LTEA) Assay for CYP4A11 using HepaRG (AID 2283486)
Outline: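 Differentiated HepaRG cells, serum-free induction medium, exposed 48 h in duplicate to 8-point half-log series from 100 uM in 0.5% DMSO. CYP4A11 mRNA measured by qRT-PCR, normalized to ACTB, GAPDH, POLR2A; bidirectional fit versus DMSO.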

[1] = read-out: Cytochrome P450 3A4 (Homo sapiens) (UniProt P08684); assay: LTEA_HepaRG_CYP3A4: Life Technologies and Expression Analysis (LTEA) Assay for CYP3A4 using HepaRG (AID 2283487)
Outline: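 In a human hepatic line (HepaRG), duplicate wells were treated 48 h with up to 100 uM chemical in half-log dilutions. Endpoint: CYP3A4 mRNA induction or loss relative to 0.5% DMSO vehicle, by qRT-PCR.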

[2] = read-out: DNA damage-inducible transcript 3 (DDIT3), DDIT3 (gene 1649); assay: LTEA_HepaRG_DDIT3: Life Technologies and Expression Analysis (LTEA) Assay for DNA damage-inducible transcript 3 (DDIT3) using HepaRG (AID 2283488)
Outline: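 Changes in DDIT3 transcript, in either direction relative to 0.5% DMSO vehicle, were quantified by TaqMan qRT-PCR after 48 h chemical exposure of HepaRG cells at 8 concentrations, maximum 100 uM.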

[3] = read-out: Pro-epidermal growth factor (Homo sapiens) (UniProt P01133); assay: LTEA_HepaRG_EGF: Life Technologies and Expression Analysis (LTEA) Assay for Epidermal growth factor (EGF) using HepaRG (AID 2283489)
Outline: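 Differentiated human HepaRG cells, plated 48 h then switched to serum-free induction medium, were exposed for 48 h to test chemicals (8-point half-log series, top 100 uM, 0.5% DMSO). EGF mRNA was quantified by qRT-PCR, normalized to ACTB, GAPDH, POLR2A.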

[4] = read-out: Early growth response protein 1 (EGR1) transcription factor, EGR1 (gene 1958); assay: LTEA_HepaRG_EGR1: Life Technologies and Expression Analysis (LTEA) Assay for Early growth response protein 1 (EGR1) transcription factor using HepaRG (AID 2283490)
Outline: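 Differentiated human HepaRG cells in serum-free induction medium were exposed in duplicate for 48 h to eight concentrations (top 100 uM, half-log steps) in 0.5% DMSO. EGR1 mRNA was quantified by qRT-PCR, normalized to ACTB, GAPDH and POLR2A, and fitted bidirectionally versus DMSO.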

[5] = read-out: Ezrin (EZR), EZR (gene 7430); assay: LTEA_HepaRG_EZR: Life Technologies and Expression Analysis (LTEA) Assay for Ezrin (EZR) using HepaRG (AID 2283491)
Outline: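 Gain or loss of EZR mRNA is scored relative to 0.5% DMSO in human HepaRG cultures treated 48 h with test chemicals in duplicate, eight half-log concentrations from 100 uM.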

[6] = read-out: Cytochrome P450 3A7 (Homo sapiens) (UniProt P24462); assay: LTEA_HepaRG_CYP3A7: Life Technologies and Expression Analysis (LTEA) Assay for CYP3A7 using HepaRG (AID 2283492)
Outline: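 HepaRG cells plated 48 h, then dosed in serum-free induction medium for 48 h at 8 concentrations (top 100 uM, half-log steps, 0.5% DMSO). CYP3A7 mRNA by qRT-PCR, normalised to ACTB/GAPDH/POLR2A; bidirectional fit versus DMSO.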

Measured: AC50

Sequence of Cytochrome P450 3A4 (Homo sapiens) (P08684 whole entry, looked up): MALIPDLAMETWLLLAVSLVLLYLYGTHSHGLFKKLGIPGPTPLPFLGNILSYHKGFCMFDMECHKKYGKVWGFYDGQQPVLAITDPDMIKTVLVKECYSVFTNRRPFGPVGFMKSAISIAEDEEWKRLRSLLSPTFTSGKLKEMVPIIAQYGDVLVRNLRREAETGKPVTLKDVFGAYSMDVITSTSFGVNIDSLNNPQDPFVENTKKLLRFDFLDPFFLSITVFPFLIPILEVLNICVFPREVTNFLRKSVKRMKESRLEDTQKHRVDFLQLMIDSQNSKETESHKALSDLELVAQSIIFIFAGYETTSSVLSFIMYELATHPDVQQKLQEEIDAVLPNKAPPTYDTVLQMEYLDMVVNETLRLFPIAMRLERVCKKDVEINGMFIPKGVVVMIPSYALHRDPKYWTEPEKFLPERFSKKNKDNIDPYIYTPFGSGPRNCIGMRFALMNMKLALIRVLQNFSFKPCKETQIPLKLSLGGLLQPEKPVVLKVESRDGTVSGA
Sequence of Cytochrome P450 3A7 (Homo sapiens) (P24462 whole entry, looked up): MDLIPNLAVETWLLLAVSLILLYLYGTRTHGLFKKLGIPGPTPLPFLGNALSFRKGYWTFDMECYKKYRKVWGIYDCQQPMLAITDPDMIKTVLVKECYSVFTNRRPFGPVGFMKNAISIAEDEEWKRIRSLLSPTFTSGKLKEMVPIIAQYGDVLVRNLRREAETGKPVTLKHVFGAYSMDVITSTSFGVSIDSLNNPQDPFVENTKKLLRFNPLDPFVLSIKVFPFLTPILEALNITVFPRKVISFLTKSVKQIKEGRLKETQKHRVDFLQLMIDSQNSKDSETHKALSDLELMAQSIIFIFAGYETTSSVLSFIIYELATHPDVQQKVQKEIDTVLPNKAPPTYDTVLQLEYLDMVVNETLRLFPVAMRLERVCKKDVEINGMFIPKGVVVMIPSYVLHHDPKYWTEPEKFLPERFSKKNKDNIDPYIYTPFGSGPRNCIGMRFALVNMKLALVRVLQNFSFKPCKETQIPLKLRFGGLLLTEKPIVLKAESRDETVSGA

COP(=O)(OC)OC=C(Cl)Cl
inactive: all assays above

O=[N+]([O-])c1c(Cl)c(Cl)c(Cl)c(Cl)c1Cl
active: CYP2E1 (gene 1571) 34.3 µM
not listed: CYP4A11 (gene 1579)
inactive: all other assays above

O=C(Nc1ccccc1)Nc1cnns1
inactive: [1] | [3]
active: CYP2C8 (gene 1558) 88.7 µM | CYP2C9 (gene 1559) 84 µM | CYP2E1 (gene 1571) 70.3 µM | CYP4A11 (gene 1579) 72.9 µM | [2] 79.2 µM | [6] 50 µM

Cc1[nH]c(=O)n(C(C)(C)C)c(=O)c1Cl
active: CYP2E1 (gene 1571) 37 µM
inactive: all other assays above

CCCN(CCC)c1c([N+](=O)[O-])cc(C(F)(F)F)cc1[N+](=O)[O-]
inactive: all assays above

CNC(=O)/C=C(\C)OP(=O)(OC)OC
inactive: all assays above

COc1nn(CSP(=S)(OC)OC)c(=O)s1
inactive: all assays above

CC(C)OC(=O)Nc1cccc(Cl)c1
not listed: CYP2E1 (gene 1571)
inactive: all other assays above

OCCOc1ccccc1
inactive: all assays above

CNC(=O)Oc1cccc(N=CN(C)C)c1
inactive: all assays above

CCN(CC)C(=O)SCc1ccc(Cl)cc1
active: CYP2E1 (gene 1571) 27.3 µM | [1] 9.92 µM
inactive: all other assays above

COP(=S)(OC)Oc1ccc([N+](=O)[O-])cc1
inactive: all assays above
